VACV mCherry inh – qHTS for Stage-Specific Inhibitors of Vaccinia Orthopoxvirus: mCherry Reporter Primary qHTS. Potency, µM (doses to about 36.5 µM), hits mostly inhibitors. Vaccinia virus mCherry reporter infection, fluorescence. 0.63% of 310,000 active; calls by dose curve; tested in A549 cells; further: nearly all actives have a fitted effect of over 35% in size
Pf growth 48h – Primary qHTS for delayed death inhibitors of the malarial parasite plastid, 48 hour incubation; P. falciparum luciferase growth in erythrocytes, 48 h; Potency, µM (doses to about 28.7 µM), most hits filed as inhibitors; 5.9% of 310,000 active
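Firefly luciferase activity from engineered P. falciparum reports growth; inhibitors lower the luminescent signal. Cultures contained 2% hematocrit erythrocytes at 0.1% final parasitemia.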
NS1 inh – qHTS Assay for Inhibitors of Influenza NS1 Protein Function; Potency, µM (titrated, usually from 46.1 µM); 0.4% of 270,000 active; AID 2326, 2010; calls by dose curve; further: actives are rising curves; nearly all actives have a fitted effect of over 50% in size
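Read-out: OD600 growth recovery of NS1-expressing budding yeast. Cells grown overnight at 30C in -URA glucose medium, washed, resuspended and diluted 1:100 in 2% galactose assay medium, pH 6.0. Same strain lacking NS1 served as positive control.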
Vaccinia Venus – qHTS for Stage-Specific Inhibitors of Vaccinia Orthopoxvirus: Venus Reporter Primary qHTS. Vaccinia virus Venus reporter expression, fluorescence. AID 720580, 2013. 0.46% of 330,000 active. Potency, µM (doses to about 36.5 µM), most hits filed as inhibitors; calls by dose curve; tested in A549 cells; further: nearly all actives have a fitted effect of over 30% in size
Pf growth 96h – Primary qHTS for delayed death inhibitors of the malarial parasite plastid, 96 hour incubation; P. falciparum luciferase reporter growth, 96 h; Potency, µM (series often up to 28.7 µM), actives largely listed as inhibitors; 6.9% of 320,000 active; AID 504834, 2011
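P. falciparum expressing integrated firefly luciferase grown in erythrocytes (2% hematocrit, 0.05% parasitemia final) with compounds for 96 hours at 37 C, 5% CO2. Growth inhibition read as loss of luminescence after adding luciferase detection reagent.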
HCV inhibitor – qHTS Assay for Inhibitors of Hepatitis C Virus (HCV); Huh7.5.1 HCVcc-Cre infection, luciferase reporter, 44 h; Potency, µM (top dose mostly 41.8 µM), usual class: inhibitors; 3.4% of 340,000 active; AID 651820, 2012
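After 44 h co-culture of compound, cells and HCVcc-Cre (~0.5 moi), substrate is added for 15 min at room temperature and luciferase measured over 15 sec. Cells were seeded at 1,000/well and pre-cultured 4 h.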
Of the large screens only hits and unclear results are named; the others gave an inactive call. Hits are enriched below; roughly 11% of the tested compounds scored in any of these assays. Unless noted, the call rests on the fitted dose curve; in most records, active means well fitted inhibition curve with a large enough effect; inconclusive means small, poorly fitted or top-dose-only effect, or another doubt; inactive means no such curve, though single readings can be large or run the other way.

O=C(N1CCOCC1)C1(S(=O)(=O)c2ccccc2)CC=CC1	none
CCOc1ccc(N(CC(=O)NC2CCCCC2)C(=O)CNC(=O)c2cccs2)cc1	none
CCN(C/C=C/c1ccccc1OC)Cc1ccccc1	none
COc1ccc(C=CC(=O)c2ccc(OCc3ccccc3)c(OC)c2)cc1OC	VACV mCherry inh 28µM, Vaccinia Venus 11µM (no result: Pf growth 48h, NS1 inh, Pf growth 96h, HCV inhibitor)
Cc1cccc(CSc2ccc3nnc(-c4ccccn4)n3n2)c1	Pf growth 48h 3.7µM, Pf growth 96h inconclusive (no result: NS1 inh)
O=S(=O)(c1ccc2c(c1)OCCO2)N1CCC(n2nnc3cc(C(F)(F)F)ccc32)CC1	Pf growth 48h 13.1µM, NS1 inh inconclusive, HCV inhibitor inconclusive
COc1ccc(OC)c(C2=Nn3c(nnc3-c3ccncc3)SC2)c1	none (no result: Pf growth 48h, NS1 inh, Pf growth 96h)
Cc1ccc(C(=O)N2CCN(CCNC(=O)C(=O)NCc3ccc(Cl)cc3)CC2)cc1	Pf growth 96h inconclusive (no result: VACV mCherry inh, Vaccinia Venus)
CCOC(=O)c1[nH]c(C)c(C(=O)N2CCN(c3ccc(F)cc3)CC2)c1C	Pf growth 48h inconclusive
O=C(N/N=C/C1CC=CCC1)c1ccc(Cl)cc1O (configuration not stated)	Pf growth 96h 2.33µM
CC(=O)c1cccc(NS(=O)(=O)c2ccc(N/C=C\C(=O)c3ccc(C)cc3)cc2)c1	Pf growth 48h inconclusive, Vaccinia Venus inconclusive, Pf growth 96h inconclusive, HCV inhibitor inconclusive
CCOC(=O)c1cc2c(=O)n3ccccc3nc2n(Cc2ccco2)c1=NC(=O)c1ccc(OC)cc1	Pf growth 48h 9.3µM (no result: NS1 inh)
CC(/C=C1\SC(=O)N(CCCC(=O)O)C1=O)=C\c1ccccc1	Pf growth 48h inconclusive, Pf growth 96h 5.86µM
COc1ccc2cc(/C=N/O)c(Cl)nc2c1	Pf growth 48h inconclusive, HCV inhibitor inconclusive (no result: NS1 inh)
Cc1c(C(=O)c2ccc(F)cc2)c2ccccn2c1CCc1ccccn1	Pf growth 96h 4.1µM, HCV inhibitor inconclusive
COc1ccc(OC)c(C2=Nn3c(nnc3-c3cc(OC)c(OC)c(OC)c3)SC2)c1	Pf growth 48h 6.6µM, Vaccinia Venus inconclusive (no result: HCV inhibitor)
CC[C@H](C)[C@@H](C(=O)NCCCCCCCCCCC(=O)N1CCN(C(=O)OC(C)(C)C)CC1)n1cc(CCCCN=C(NC(=O)OC(C)(C)C)NC(=O)OC(C)(C)C)nn1	Pf growth 48h 1.2µM, Pf growth 96h 1.9µM (no result: VACV mCherry inh, NS1 inh, Vaccinia Venus)
CN(C)CCNC(=O)Cn1ccc2cc(S(=O)(=O)N3CCCCC3)ccc21	none (no result: VACV mCherry inh, Vaccinia Venus)
CCC(OCC(O)CN1CCN(CCN2C(=O)c3cccc4cccc(c34)C2=O)CC1)c1ccccc1 (configuration not stated)	VACV mCherry inh inconclusive, Pf growth 48h inconclusive, Vaccinia Venus inconclusive, Pf growth 96h inconclusive, HCV inhibitor 7.9µM
Cc1sc2nc3c4ccccc4c(NCc4ccco4)nn3c(=O)c2c1C	Vaccinia Venus inconclusive, Pf growth 96h 5.86µM (no result: VACV mCherry inh)
O=C(c1ccco1)N(Cc1ccc2c(c1)OCO2)Cc1cc2cc3c(cc2[nH]c1=O)OCO3	Pf growth 96h 12µM
CCCn1c(SCC(=O)Nc2nnc(-c3ccccc3)s2)nnc1-c1ccccn1	none
COc1ccc(NC(=O)C(=O)NCCN2CCN(C(=O)c3ccco3)CC2)cc1	Pf growth 96h 0.93µM (no result: NS1 inh)
COc1ccc(S(=O)(=O)N2CCCCCC2)cc1C(=O)Nc1ccccn1	Pf growth 96h inconclusive
CC(=O)c1c(C)[nH]c(C(=O)C(C)Sc2nnc(NC3CC3)s2)c1C (configuration not stated)	Pf growth 48h 13.1µM, Pf growth 96h 9.28µM, HCV inhibitor 10µM (no result: NS1 inh)
Cc1ccc(S(=O)(=O)c2c(N)n(/N=C/c3ccco3)c3nc4ccccc4nc23)cc1C	Pf growth 48h 2.08µM, NS1 inh inconclusive, Pf growth 96h 3.29µM, HCV inhibitor inconclusive
CC(C)(C)OC(=O)NCc1ccc(CNC(=O)c2[nH]cnc2C(=O)N[C@@H](Cc2ccccc2)C(=O)OC(C)(C)C)cc1	Pf growth 48h 10.4µM, NS1 inh inconclusive, Vaccinia Venus inconclusive, Pf growth 96h inconclusive, HCV inhibitor inconclusive
COc1ccc2[nH]c(C)cc(=O)c2c1	none (no result: VACV mCherry inh)
O=C(/C=C/c1ccc(Cl)cc1)NC(=S)Nc1ccc(N2CCOCC2)c(Cl)c1	Pf growth 96h 10µM
COc1cc(OC)c(C(=O)Nc2ccc(C(=O)c3ccccc3)cc2)cc1OC	Pf growth 96h inconclusive, HCV inhibitor inconclusive
O=C(O)COc1ccccc1/C=N/NC(=O)Cc1ccccc1	NS1 inh inconclusive, Pf growth 96h 10.4µM (no result: VACV mCherry inh, Vaccinia Venus)

Compound activity deposited in PubChem BioAssay by National Center for Advancing Translational Sciences (NCATS).
